# Hit rate of the full screen: of about 69,000 compounds, about 8,600 (12%) showed an effect of 50% or more. The sample holds strong results, similar compounds and a random draw of the others, so the mix is not that of the screen.
# System: Plasmodium berghei
# Assay: Screen against P. berghei liver stage (PbLuc), transformed with Luciferase, at 10uM
# Assay type: functional, HepG2
# Details: tested at 10 uM
row,SMILES,INHIBITION [%]
1,CCS(=O)(=O)c1ccccc1N1CCC(NC(C)=O)CC1,6
2,COCC(NC(=O)c1cc[nH]n1)c1cccc(C(F)(F)F)c1 (stereo not drawn),42.6
3,COCCN1C(=O)CCC12CCCN(Cc1nccs1)CC2 (stereo not drawn),48.6
4,CC(C)c1cc(NC(=O)CN2CCNC(=O)C2)on1,20.6
5,O=C(Cc1csc(-c2ccco2)n1)N1CCN(c2ccccc2O)CC1,-44.3
6,COc1cccc(CN2CCC(c3nn(CCN)c4nccnc34)C2)c1 (stereo not drawn),7.52
7,COc1ccccc1C1CNCCN1C(C)=O (stereo not drawn),9.98
8,CCCN(CC1COc2ccccc2O1)C(=O)C1=NN(C)C(=O)CC1 (stereo not drawn),42.4
9,Cc1cc(C2CCCN(CCS(=O)(=O)c3ccccc3)C2)n[nH]1 (stereo not drawn),-9.76
10,O=C(Cn1c(C(F)F)cc2cccnc21)NC1CCCC1,22
11,Cn1ncc2c(=O)[nH]c(CN(Cc3ccco3)C3CCCC3)nc21,54.3
12,Nc1nc(Sc2cccs2)cc(N2CC[C@H](CO)[C@H](O)C2)n1,-28
13,O=C(CCOc1ccc(Cl)cc1)N1CCN(c2cnccn2)CC1,3.19
14,Cn1cc(CN2CCc3nc(-c4ccccn4)nc(O)c3C2)cn1,52.3
15,CC(C)c1nc2c(n1C)CCN(CC(=O)Nc1ccncc1)C2,11.6
16,COc1c(C)cnc(CN(C)C(=O)c2ccccc2O)c1C,26.3
17,O=C([C@@H]1C[C@H]2[C@H](CCN2Cc2nccs2)O1)N1CCOCC1,-1.53
18,CC(C)C(=O)Nc1ccc(C(O)Cn2nc(-c3cccs3)oc2=O)cc1 (stereo not drawn),8.9
19,CN(CC1CCCCO1)S(=O)(=O)c1cccc(C(=O)N2CCOCC2)c1 (stereo not drawn),1.19
20,CCn1ncc2c1C(COC)CN(Cc1cnn(C)c1)C2 (stereo not drawn),68.8
21,O=C(O)c1cc2c(nc1N1CCCC1)CCN(C1CCOCC1)CC2,-15.3
22,CNc1ncc(CN2CCC(CCc3ccccc3)CC2)cn1,67.5
23,CN1CCC(c2cc(C(F)(F)F)n3ccnc3n2)CC1,26.3
24,O=C(Cc1ccc(F)cc1Cl)N[C@@H]1CCNC[C@H]1O,4.59
25,CC(=O)N1CCCN(S(=O)(=O)c2cc3ccccc3o2)CC1,16.6
26,O=C(NCC1CN(c2ncccn2)Cc2nccn2C1)c1cccnc1 (stereo not drawn),-86.4
27,Cc1ccc(Br)cc1C(=O)Nc1cc(C(N)=O)n(C)c1,-20.2

row,SMILES,INHIBITION [%]
1,COc1cccc(OCCn2c(C)c(C)oc2=O)c1,31.4
2,CC(=O)c1ccc(NC(=O)c2ccc3c(c2)C2(CCCCC2)CN3)cc1,64.7
3,CCC(=O)N1CCC(c2nc(O)c3c(n2)CN(C2CCCCC2)CC3)C1 (stereo not drawn),38.8
4,CSc1ccc(C)c(C(=O)N2CCCC(n3cncn3)C2)c1 (stereo not drawn),-10.1
5,CCN(C)c1ncnc2c1CCN(C(=O)COC)CC2,-12.1
6,COc1ccc(C(O)CNC(=O)NCc2c(C)cc(C)[nH]c2=O)cc1 (stereo not drawn),16.9
7,O=C(NCc1ccoc1)Nc1cc(C(F)(F)F)c[nH]c1=O,-45.5
8,Cc1ccc2[nH]c([C@H]3CCN(CC4CCCCC4)C3)nc2c1,51.9
9,CCC[C@H]1CN(S(=O)(=O)c2ccccc2)C[C@@H]1N,-2.34
10,COCC(=O)N[C@H]1C[C@@H](C(=O)NCCc2cccc(Cl)c2)N(C)C1,31.1
11,COc1ccc(Nc2nc3c(C)nn(C)c3c(=O)n2C)c(C)c1,29
12,COCc1cccc(S(=O)(=O)Nc2ncc(C)s2)c1,14.2
13,O=c1[nH][nH]cc1-c1ccnc(NCCCN2CCOCC2)n1,39.7
14,CCC(=O)NC1CCCN(C(=O)Nc2cc(-c3ccccc3)on2)C1 (stereo not drawn),52.6
15,C[C@@H]1CN(C2(C(=O)N3CCSCC3)Cc3ccccc3C2)C[C@H](C)O1,73.9
16,COc1ccccc1NC(=O)N1CCCC1c1ccco1 (stereo not drawn),1.45
17,Cc1cc(N2CCCC(O)(CN(C)C(=O)CCN)C2)c2cnccc2n1 (stereo not drawn),-6.88
18,O=C(NCCc1c[nH]c2ccccc12)C1CCC(Cn2cnnn2)CC1 (stereo not drawn),-65.9
19,CNc1cc(C2CCCN(Cc3ccccc3OCC(=O)O)C2)ccn1 (stereo not drawn),18.3
20,O=C([C@@H]1C[C@@H]2CCN(Cc3ccc4c(c3)OCO4)C[C@@H]2O1)N1CCCC1,33.4
21,CCCn1nc2c(cc1=O)CN(CCS(C)(=O)=O)CC2,70.1
22,Cc1ccoc1C(=O)N1CCO[C@H]2[C@H](OCC3CCOCC3)CC[C@@H]21,-0.182
23,CC(=O)N1CCN(Cc2cccs2)CC2(CC(=O)N(C)C2)C1 (stereo not drawn),-2.35
24,CC(=O)Nc1nc(C(=O)Nc2ccc(N3CCCCC3)nc2)cs1,78.1
25,Cc1c(C(=O)NCC2CCS(=O)(=O)C2)cnn1-c1ccccc1 (stereo not drawn),57.8
26,c1cc(CNCc2ccc(Cn3cncn3)cc2)c2c(c1)OCCO2,16

# From ChEMBL document CHEMBL4513216, “Probing the Open Global Health Chemical Diversity Library for Multistage-Active Starting Points for Next-Generation Antimalarials” (ACS Infect Dis, 2020)
